# Results taken from PubChem BioAssay (NCATS).
# Where “and” joins values, the source holds several entries; their conditions need not be identical. Identical values can stand only once. Unmarked numbers belong to inactive results. Inconclusive results are not listed. Entries that show only a call come without a potency. Calls of active or inactive are those of the source. Unless noted, the call rests on the fitted dose curve; in most records, active means well fitted curve in the direction sought with a large enough effect; inconclusive means small, poorly fitted or top-dose-only effect, or another doubt; inactive means no such curve, though single readings can be large; an effect the other way counts as inactive or inconclusive.
# What was measured:
# [1] = Cell Viability - HUV-EC-C (AID 542);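 further: cells exposed to compound for 40 hours; nearly all actives have a fitted effect of over 35% in size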
# Summary of the method: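 Decrease in cellular ATP, quantified by luciferase luminescence, reflects toxicity in normal human vascular endothelial HUV-EC-C cells given compound for 40 hr in complete culture medium. Values are AC50s from concentration-response curves.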
# [2] = Cell Viability - Mesenchymal (AID 546); conditions: mesenchymal cells viability, qHTS; activity change, negative = cytotoxicity: at 91.7 µM (top of the series);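 further: cells exposed to compound for 40 hours before reading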
# Summary of the method: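 Normal human renal glomerulus-derived kidney mesenchymal cells, 1000 per well in complete medium, were treated with compounds for 40 hr at 37 °C. Viability was read as intracellular ATP by CellTiter-Glo luminescence; AC50 values came from Hill-equation fits of qHTS concentration-response data.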
# [3] = Cellular Toxicity (caspase-3) Jurkat (AID 655); conditions: Jurkat caspase-3 activation, luminescence; caspase-3 activation: at 92.2 µM (top of the series), DMSO = 0%, tamoxifen = 100%;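 further: cells exposed to compound for 16 h at 37 °C before reading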; further: potency means the concentration at half of the fitted maximal effect
# Summary of the method: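 Jurkat cells (5000/well) in complete medium exposed 16 h at 37 C; caspase-3/7 activity read by Caspase-Glo luminescence after 20 min at room temperature. Normalized to DMSO and 100 uM tamoxifen; AC50 from Hill fits.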
# [4] = Cellular Toxicity (caspase-3) HUV-EC-C (AID 656)
# Summary of the method: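 HUV-EC-C cells (1000/well) in complete medium, compound-treated 16 h at 37 °C; caspase-3/7 activity read by Caspase-Glo 3/7 luminescence. Normalized to DMSO (basal) and 100 uM tamoxifen (100%); AC50 from Hill-equation concentration-response fits.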
# [5] = Cellular Toxicity (caspase-3) SHSY5Y (AID 657)
# Summary of the method: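 SH-SY5Y human neuroblastoma cells, 1500/well, exposed to compound for 16 hours at 37 °C in complete medium. Caspase-3/7 activity read by Caspase-Glo luminescence after 1 hr at room temperature, normalized to DMSO and 10 uM staurosporine; AC50 from Hill fit.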
# [6] = Cellular Toxicity (caspase-3) MRC-5 (AID 659)
# Summary of the method: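 Luminescence from caspase-cleaved aminoluciferin substrate (Caspase-Glo 3/7, 1 hr RT) reports caspase 3/7 activity in MRC-5 lung fibroblasts after 16 hr compound exposure. Normalized to DMSO basal and 10 uM staurosporine as 100%; AC50 from Hill fits.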
# [7] = Cellular Toxicity (caspase-3) Mesangial (AID 660);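 further: cells exposed to compound for 16 h before the caspase read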
# Summary of the method: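 Concentration-response qHTS: compound-induced rise in caspase 3/7 luminescence in human mesangial cells after 16 h, normalized to DMSO and 100 uM tamoxifen controls.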
# [8] = Cellular Toxicity (caspase-3) SK-N-SH (AID 661)
# Summary of the method: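 Caspase 3/7 activation is measured as a luminescence increase from aminoluciferin released by substrate cleavage in SK-N-SH cells after 16 hr compound treatment; values are AC50 from concentration-response curves.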
# [9] = Cellular Toxicity (caspase-3) N2a (AID 665);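 further: compound exposure lasted 16 h at 37 °C before readout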
# Summary of the method: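 Plated mouse neuroblastoma N2a cells received titrated compounds for 16 h in complete medium. Caspase activity was then detected with a peptide-aminoluciferin luminescent reagent.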
# [10] = Cellular Toxicity (caspase-3) NIH 3T3 (AID 666);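 further: caspase signal read after 16 h compound exposure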
# Summary of the method: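 Concentration-response qHTS in NIH 3T3 mouse fibroblasts scores caspase-3/7 activation as rising luminescence after 16 hr compound exposure. Signals are scaled between DMSO-only and 100 uM tamoxifen.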
# [11] = Cellular Toxicity (caspase-3) Renal Proximal Tubule (AID 667); conditions: Potency: caspase-3 activation;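 further: cells exposed to compound for 16 hours at 37 °C before detection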
# Summary of the method: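 Freshly isolated primary rat kidney proximal tubule cells, 1000/well, treated 16 hr at 37 °C, then Caspase-Glo 3/7 luminescence after 1 hr. Normalized to DMSO and 10 uM staurosporine; AC50 from Hill fit.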
# [12] = Cell Viability - LYMP1-002 - Assay at 16 hr (AID 948)
# Summary of the method: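 LYMP1-002 human lymphoblastoid cells, 2500/well, were treated with compounds for 16 hr at 37 C in complete medium. Viability was read as intracellular ATP by CellTiter-Glo luminescence, and AC50 was derived from a Hill fit to concentration-response data.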
# [13] = MultiTox-Fluor Cytotoxicity Assay - LYMP1-003 - Dead Cells (AID 961); further: nearly all actives have a fitted effect of over 70% in size; further: potency means the concentration at half of the fitted maximal effect
# Summary of the method: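 Acute toxicity is scored as increased dead-cell protease activity in human lymphoblastoid LYMP1-003 cells after 16 h compound exposure in complete culture medium. Activity is normalized to DMSO basal and 15 uM tetraoctylammonium bromide as full response.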
# [14] = Cell Viability - LYMP1-003 - Assay at 24 hr (AID 963)
# Summary of the method: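 Acute toxicity in LYMP1-003 lymphoblastoid cells: 24 hr compound treatment at 37 C, ATP measured with CellTiter-Glo after 30 min at room temperature. AC50 derived by fitting the Hill equation to qHTS titrations.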
# [15] = Cell Viability - LYMP2-003 (AID 965);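 further: cells exposed to compounds for 24 h before reading; nearly all actives have a fitted effect of over 50% in size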; further: potency means the concentration at half of the fitted maximal effect
# Summary of the method: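 Human lymphoblastoid LYMP2-003 cells, 2500/well, exposed to compounds for 24 h at 37 C in complete medium. Viability read as intracellular ATP by CellTiter-Glo luminescence; AC50 from Hill-equation fits of qHTS concentration-response data.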
# [16] = Cell Viability - LYMP2-026 (AID 989); further: nearly all actives have a fitted effect of over 50% in size
# Summary of the method: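 Concentration-dependent loss of intracellular ATP in human lymphoblastoid cells after 24 hr at 37 C, quantified by luciferase luminescence. AC50 derived from standard Hill equation.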
# [17] = Cell Viability - LYMP1-002 - Assay at 24 hr (AID 993)
# Summary of the method: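 qHTS, LYMP1-002 lymphoblastoid, 24 h cpd, 37 C, CellTiter-Glo ATP luminescence; AC50 via Hill eq.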
# [18] = qHTS Assay for Identification of Small Molecule Inducers of Hypoxia Response (AID 2120; active means well fitted curve in the direction sought with a large enough effect in the signal ratio, with a control signal flat, not every such curve was filed as active; the % refers to the signal ratio)
# Summary of the method: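 Induction of beta-lactamase reporter activity was measured in CellSensor HRE-bla ME-180 cells after 17 h compound treatment at 37 degrees C, using CCF4 substrate and the 460nm/530nm emission ratio to derive AC50 values.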
# [19] = biological target: Peroxisome proliferator-activated receptor alpha (Homo sapiens) (UniProt Q07869); assay: qHTS assay for small molecule agonists of the peroxisome proliferator-activated receptor alpha (PPARalpha) signaling pathway (AID 651778); conditions: PathHunter PPARalpha complementation, chemiluminescence, 6 h; max response: hits give high values
# Peroxisome proliferator-activated receptor alpha (Homo sapiens), sequence (Q07869 whole entry, looked up): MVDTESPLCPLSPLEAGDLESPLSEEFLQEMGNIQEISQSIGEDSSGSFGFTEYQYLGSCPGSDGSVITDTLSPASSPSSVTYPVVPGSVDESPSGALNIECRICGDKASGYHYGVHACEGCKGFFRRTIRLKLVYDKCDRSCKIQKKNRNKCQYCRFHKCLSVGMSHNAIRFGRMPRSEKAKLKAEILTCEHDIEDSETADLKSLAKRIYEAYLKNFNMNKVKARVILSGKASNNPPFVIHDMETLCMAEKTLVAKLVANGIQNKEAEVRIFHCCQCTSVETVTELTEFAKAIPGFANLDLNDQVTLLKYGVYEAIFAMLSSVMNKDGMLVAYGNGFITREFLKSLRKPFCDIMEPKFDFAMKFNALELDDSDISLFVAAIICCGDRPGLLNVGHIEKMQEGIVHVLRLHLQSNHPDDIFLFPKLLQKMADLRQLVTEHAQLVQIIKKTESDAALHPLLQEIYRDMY
# Summary of the method: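 Cells plated at 2,000/well and held overnight at 37 C, 5% CO2, then compound added by pin tool for 6 hr; after PathHunter detection reagent and 60 min at room temperature, chemiluminescence from enzyme complementation was read.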
# [20] = qHTS assay for cell viability of the p53RE-bla HCT-116 cell line (AID 743292); further: nearly all actives have a fitted effect of over 55% in size
# Summary of the method: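 In this qHTS counter-screen, metabolically competent p53RE-bla HCT-116 cells were counted via their ATP content. Compounds were applied for 16 h at 37 C and luciferase-coupled luminescence was measured.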
SMILES,Potency [1],Potency [2],Potency [3],Potency [4],Potency [5],outcome [6],outcome [7],outcome [8],outcome [9],outcome [10],Potency [11],Potency [12],Potency [13],Potency [14],Potency [15],Potency [16],Potency [17],Potency [18],max response [19],Potency [20]
CCCCCCCCC1CO1 (stereo not drawn),inactive,inactive,inactive,inactive,inactive,inactive,inactive,inactive,inactive,inactive,inactive,inactive,inactive,inactive,inactive,inactive,inactive,inactive,-3.27%,inactive
Cc1ccccc1OCC1CO1 (stereo not drawn),inactive,inactive,inactive,inactive,inactive,inactive,inactive,inactive,inactive,inactive,inactive,inactive,inactive,inactive,inactive,inactive,inactive,inactive,-1.41%,inactive
CC(/C=C/C=C(C)/C=C/C(=O)O)=C\C=C\C=C(C)\C=C\C=C(C)\C=C\C(=O)O,inactive,inactive,inactive,inactive,inactive,inactive,inactive,inactive,inactive,,inactive,inactive,inactive,inactive,50.1 µM (active),inactive,inactive,inactive,-2.62%,inactive
CCCCC(CC)COCCCN (stereo not drawn),inactive,inactive,inactive,inactive,inactive,inactive,inactive,inactive,inactive,inactive,inactive,inactive,inactive,inactive,inactive,inactive,inactive,inactive,-9.53%,inactive
Nc1ccccc1O,inactive,inactive,25.1 µM (active),inactive,inactive,inactive,inactive,inactive,inactive,inactive,inactive,inactive,10 µM (active),inactive,inactive,inactive,inactive,inactive,-1.39%,inactive
CC(=O)OCc1ccc2c(c1)OCO2,inactive,inactive,inactive,inactive,inactive,inactive,inactive,inactive,inactive,inactive,inactive,inactive,inactive,inactive,inactive,inactive,inactive,inactive,-4.72%,inactive
O=C1OC(=O)c2ccccc21,inactive,inactive,,inactive,inactive,inactive,inactive,inactive,inactive,inactive,inactive,inactive,inactive,inactive,inactive,inactive,inactive,inactive,5.7%,inactive
Nc1cc([N+](=O)[O-])ccc1O,inactive,inactive,inactive,inactive,inactive,inactive,inactive,inactive,inactive,inactive,inactive,inactive,inactive,inactive,inactive,inactive,inactive,inactive,-13.4% and -8.79%,inactive
Brc1cc(Oc2cc(Br)c(Br)c(Br)c2Br)c(Br)c(Br)c1Br,inactive,inactive,inactive,inactive,inactive,inactive,inactive,inactive,inactive,inactive,inactive,inactive,inactive,inactive,inactive,inactive,inactive,inactive,-7.16% and 0.47%,inactive
CCCC(=O)OC(=O)CCC,inactive,inactive,inactive,inactive,inactive,inactive,inactive,inactive,inactive,inactive,inactive,inactive,inactive,inactive,inactive,inactive,inactive,inactive,-9.39% and -1.32%,inactive
O=C(Cl)c1ccc([N+](=O)[O-])cc1,inactive,inactive,inactive,inactive,inactive,inactive,inactive,inactive,inactive,inactive,inactive,inactive,inactive,inactive,inactive,inactive,inactive,inactive,-4.65%,inactive
CN(C)c1ccc(Cc2ccc(N(C)C)cc2)cc1,inactive,inactive,inactive,inactive,inactive,inactive,inactive,inactive,inactive,inactive,inactive,inactive,inactive,inactive,inactive,inactive,inactive,inactive,1.98% and -1.9%,inactive
Cc1ccc(S(N)(=O)=O)cc1,inactive,inactive,inactive,inactive,inactive,inactive,inactive,inactive,inactive,inactive,inactive,inactive,inactive,inactive,inactive,inactive,inactive,inactive,-6.35% and -0.652%,inactive
